Only some compounds are listed: those with a hit (about 2.2% of all), similar ones and a draw of the others.
Mito fusion act: blocks mitochondrial division or promotes mitochondrial fusion. Potency, µM (highest dose often 46.1 µM), for inactives: at the top dose growth rescue (activation), most hits filed as activators. AID 485298. 320,000 tested, 0.23% active. S. cerevisiae fusion-defective mutant growth rescue, CellTiterGlo 48 h; also: % of control where 0% means no effect; nearly all actives have a fitted effect of over 45% in size
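Temperature-sensitive fusion-defective S. cerevisiae (e.g. fzo1-1, mgm1-5) were grown with compound in YPEG medium (3% ethanol, 3% glycerol) for 48 hours at 37C. Growth rescue was measured as viability by CellTiterGlo luminescence after 10 minutes at ambient.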
FUS suppressor: rescues growth of FUS-expressing yeast | 390,000 tested, 0.24% active | Potency, µM (series often up to 76.6 µM), hits mostly activators | S. cerevisiae FUS-expressing, growth rescue, OD600, 24 h;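 also: plate controls were DMSO vehicle for no effect and reference control for full effect; nearly all actives have a fitted effect of over 55% in size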
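Read-out: OD at 600 nm after 24hr at 30C, reporting rescue of FUS-induced yeast toxicity. Cells at OD 0.005 in galactose (2%) minimal medium; compounds tested in a dilution series; CP55940 titration from 92uM final as control.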
Abeta rescue: restores growth of yeast expressing A-beta42 peptide; AID 1347071; Potency, µM (doses to about 46.1 µM), hits mostly activators; 410,000 tested, 0.063% active; yeast expressing A-beta42, growth rescue, OD600, 48 h; response scale: 0% DMSO, 100% iron-clioquinol control; also: nearly all actives have a fitted effect of over 55% in size
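Yeast A-beta toxicity model in growth medium with pinned compounds, 48 h at 30 C; growth read as absorbance at 600 nm. Normalized to FeCl3/clioquinol equimolar mix (positive) and DMSO (negative).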
TDP43 rescue: inhibitors of TDP-43 toxicity in yeast; TDP-43 expressing yeast growth rescue, BacTiter-Glo, 24 h; Potency, µM (top dose mostly 46.1 µM), for inactives: at the top dose growth rescue (activation), actives largely listed as activators; 410,000 tested, 1.8% active; AID 652104; also: % of control where 0% means no effect; nearly all actives have a fitted effect of over 50% in size
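Cell-based yeast growth screen: TDP-43 expression induced in galactose, inoculum OD600=0.02 after raffinose pregrowth to mid-log. Read-out BacTiter-Glo luminescence at 24 hr, 30 deg C; inhibition of toxicity seen as signal increase.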
aSyn yeast inh: rescues yeast growth from alpha-synuclein toxicity; 370,000 tested, 0.14% active; Potency, µM (titrated, usually from 46.1 µM), for the others: top-dose growth rescue (activation), hits mostly activators; AID 652106; Yeast expressing alpha-synuclein, growth rescue, BacTiter-Glo, 24 h; also: % of control where 0% means no effect; nearly all actives have a fitted effect of over 65% in size
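Readout is rescue of growth in alpha-synuclein-expressing yeast, so inhibitors of toxicity appear as activators. Growth after 24 hr at 30 deg C in galactose medium is quantified by luminescence.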
ERG-DNA inh: ERG Ets/DNA interaction inhibition; P11308; fluorescence polarization, His-ERG Ets domain / labelled DNA; Potency, µM (titrated, usually from 76.9 µM), inactives show at the highest dose FP activity, negative = inhibition, hits mostly inhibitors; 370,000 tested, 0.028% active; AID 624246; active = well fitted inhibition curve with a large enough effect in the polarisation, with a control signal flat; inconclusive = small, poorly fitted or top-dose-only effect, or effect the other way, or a change in a side signal; inactive = no such curve, though single readings can be large or run the other way; the % refers to the polarisation;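 also: polarization taken with two DNA probes labelled with fluorescein and Texas red; % of control where 0% means no effect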
Target sequence (P11308 whole entry, looked up, the tested form may be a part): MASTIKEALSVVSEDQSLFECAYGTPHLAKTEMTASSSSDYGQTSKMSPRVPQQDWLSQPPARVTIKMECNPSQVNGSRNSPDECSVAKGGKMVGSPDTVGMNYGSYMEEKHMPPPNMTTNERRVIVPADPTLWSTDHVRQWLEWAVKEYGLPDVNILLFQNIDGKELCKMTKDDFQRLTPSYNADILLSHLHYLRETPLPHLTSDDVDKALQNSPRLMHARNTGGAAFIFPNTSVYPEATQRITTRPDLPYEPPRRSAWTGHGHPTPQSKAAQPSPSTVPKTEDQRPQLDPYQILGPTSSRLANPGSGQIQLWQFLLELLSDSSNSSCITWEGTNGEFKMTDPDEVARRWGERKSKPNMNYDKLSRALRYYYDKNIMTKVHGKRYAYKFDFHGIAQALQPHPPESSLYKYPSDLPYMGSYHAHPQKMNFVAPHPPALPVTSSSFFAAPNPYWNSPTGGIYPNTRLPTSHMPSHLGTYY
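His-tagged ERG Ets domain (1 uM in the protein solution; 300mM KCl, 50mM Tris-HCl, 1mM EDTA, 1mM DTT, pH 7.5) received compound, then a probe mix of 5 nM fluorescein-DNA and 100nM Texas-615-DNA. Fluorescence polarization was read for both dyes.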
Active calls of the source: *; i = inactive; ? = inconclusive; . = no result shown; [ ] = dose if it differs, or a comment. Unless noted, calls follow the shape of the dose curve; as a rule, active = well fitted curve in the direction sought with a large enough effect; inconclusive = small, poorly fitted or top-dose-only effect, or another doubt; inactive = no such curve, though single readings can be large; an effect the other way counts as inactive or inconclusive. Potency is read from the fitted curve at half-maximal effect.

SMILES	Mito fusion act	FUS suppressor	Abeta rescue	TDP43 rescue	aSyn yeast inh	ERG-DNA inh
COC(=O)c1c(SC)nc2ccccc2c1OCc1ccccc1C	.	i	i	16%	.	9%
CC1=CC2=NC(=O)/C(=C\c3cccn3CCOc3cccc(C)c3)C(=N)N2O1	?	i	i	?	?	-5%
CC(=O)Oc1oc(-c2ccccc2)nc1C=Nc1ccccc1	1%	.	i	-86%	-11%	-13%
Cc1cc(C)c(S(=O)(=O)NCCc2sc3nc(-c4ccc(F)cc4)nn3c2C)c(C)c1	.	i	?	20µM*	.	6%
Cc1ccc(-c2nc3scc(CCNC(=O)Cc4ccc(Cl)cc4)n3n2)cc1	.	i	i	0%[9.22 µM]	.	-2%
Cc1ccc(C)c(NC(=O)CN2C(=O)CCc3ccccc32)c1	.	i	i	?	.	6%
CC1CCC(NC(=O)c2ccc(CS(=O)(=O)c3c(Cl)cccc3Cl)o2)CC1 (centres undefined)	.	i	i	35µM*	.	6%
Cc1oc(-c2cccc(Br)c2)nc1Cn1c(SCc2cccc(F)c2)nc2cccnc21	.	i	?	28µM*	.	0%
Cc1ccc2nc(-c3ccc(Cl)cc3)c(Cc3ccccc3C(F)(F)F)n2c1	.	i	i	?	14%	.
CC(=O)N1CCc2c(sc3c2c(=O)n(CCc2ccccc2)c(=O)n3Cc2cccc(C)c2)C1	.	i	i	22µM*	.	1%
O=C(NC(=S)Nc1ccccn1)c1ccccc1	35µM*	i	i	11%	24%	9%
CC(=O)CC[C@@H]1CC[C@]2(CCCN(C(=O)c3ccno3)C2)O1	.	i	.	.	.	.
Cc1ccc(NC(=O)Cn2nnc(C(=O)Nc3ccc(C)c(C)c3)c2N)cc1	-5%	22µM*	i	4%	3%	-7%
Cc1cn(C)c(CC(=O)Nc2cccc(C#N)c2)c1C(=O)O	.	i	i	8%	.	5%
Cc1ccc2c(c1)c1c3n2CCN(C(=O)C2CC2)C3CCC1 (centres undefined)	2%	i	i	28µM*	2%	3%
CCC(=O)Nc1ccc2c(c1)C(=O)N(C)[C@@H]1CC[C@@H](CC(=O)NCCN3CCCCC3)O[C@H]1CO2	.	i	.	.	.	.
CCCCOc1ccc(C(=O)NCCS(=O)(=O)N2CCN(c3ccc(F)cc3)CC2)cc1	.	i	i	17%	.	-4%
COc1ccc(CCNC(=O)c2ccc3c(Cl)c4c(nc3c2)CCCC4)cc1OC	.	i	i	0%	.	0%
COc1ccc2c(c1)/C(=N/OC(=O)c1cccs1)CCC2	12%	i	i	?	1%	0%
CCOc1ccc(NCc2nnc(SCc3ccc(Cl)cc3)n2-c2ccccc2)cc1	20%	.	i	25µM*	?	-8%
Cc1cc(SCC(=O)OCC(=O)NCC2CCCO2)c(C)cc1Br (centres undefined)	-1%	i	i	25µM*	5%	-12%
O=C(Cn1nc(-c2ccccc2)nc(Cc2ccccc2)c1=O)Nc1ccccc1	.	i	i	3%	.	2%
COc1ccc2c3c(cccc13)C(=O)CC2	-6%	i	i	?	21%	28µM*
COc1ccc(-c2nnc(NC(=O)c3ccc(S(=O)(=O)N4CCc5ccccc5C4)cc3)o2)cc1	3%	i	i	3%	-1%	-9%
Cc1ccc2c(Cl)cc(Cl)c(OCC(=O)N3CCCC3)c2n1	0%	i	i	7%	-1%	-15%
SMILES	Mito fusion act	FUS suppressor	Abeta rescue	TDP43 rescue	aSyn yeast inh	ERG-DNA inh
c1ccc(-c2ccc(OCCOCCn3cncn3)cc2)cc1	2%	i	i	14µM*	0%	-5%
O=C(c1ccco1)N1CCN(c2ncnc3sc4c(c23)CCC4)CC1	1%	i	i	?	12%	8%
O=[N+]([O-])c1cc(/C=N/Nc2nc(N3CCCCC3)nc(N3CCCCC3)n2)ccc1O	2%	i	i	22µM*	-13%	2%
Cn1c(N)c(C(C[N+](=O)[O-])c2ccccc2Cl)c(=O)n(C)c1=O (centres undefined)	.	i	i	14µM*	-25%	-7%
CCCOc1ccc(F)cc1-c1cc(C(=O)Nc2ccc(OC)c(OC)c2)[nH]n1	.	?	i	?	1%	.
Cc1ccc(Cc2c(-c3ccc(Cl)cc3)nc3ccc(Cl)cn23)cc1	.	i	i	35µM*	6%	.
CCOc1nc(Nc2ccccc2)nc(OCC)n1	-7%	i	i	?	5%	0%
COc1cccc(C(=O)Nc2ccccc2C(=O)OCc2cc(=O)n3nc(C)sc3n2)c1	.	i	i	0%	.	8%
C(=N\Nc1nc(N2CCCCCC2)nc(N2CCCCCC2)n1)/c1ccccc1	-4%	i	i	22µM*	-14%	-3%
CCCCn1nnc(NC(=S)NC(=O)c2cccs2)n1	2%	.	i	35µM*	-15%	-7%
COc1cccc(-c2ccc3c(c2)O[C@H](CN(C)C(=O)c2ccccc2F)[C@H](C)CN([C@H](C)CO)S3(=O)=O)c1	.	?	i	10%	6%	.
CC(CC(=O)NCc1ccc(Cl)cc1)CC1=NS(=O)(=O)c2ccccc2N1 (centres undefined)	.	i	i	13%[9.22 µM]	.	4%
S=c1nc(-c2ccccc2)n(-c2ccccc2)[nH]1	-18%	i	i	-8%	-2%	-11%
COC(=O)c1ccccc1NC(=O)CN1C(=O)COc2ccccc21	.	i	i	20%	2%	3%
Cc1ccc2nc(NCc3ccccc3)c(C=NCc3ccccc3)c(=O)n2c1	7.9µM*	i	i	-11%	1%	-12%
CC1(C)OB(c2cnc(C#N)nc2)OC1(C)C	.	.	.	.	0%	.
Cc1ccccc1CNC(=O)c1ccc2ccccc2n1	?	i	i	16µM*	12%	10%
CCN(CC)c1ccc(C(=C2C=CC(=[N+](CC)CC)C=C2)c2ccc(N(CC)CC)cc2)cc1	.	35µM*	i	-97%	-78%	?

Assay outcomes: PubChem BioAssay, National Center for Advancing Translational Sciences (NCATS)
